# Only some compounds are listed: those with a hit (about 3.9% of all), similar ones and a draw of the others.
# BH1578 lux ind: inducers of Vibrio cholerae quorum light production without autoinducers. V. cholerae BH1578 lux reporter, luminescence, 6 h. AID 588436. activation, % at 18.7 µM. hit rate 0.16% among 350,000; in the data active = activation mostly above about 9.7%, no sharp cut-off
# CCHFV vOTU inh: blocks the CCHF virus ovarian tumor domain protease; CCHFV vOTU protease, Pep-AMC fluorescence; inhibition, % at 11.5 µM; hit rate 0.55% among 370,000; AID 651958; in the data active = inhibition above about 30%
# GDH-TPI counter-1: GDH-TPI coupled enzyme inhibition counter-screen. GDH-TPI coupled enzyme counterscreen, NADH absorbance. inhibition, % at 4.8 µM. hit rate 1.2% among 360,000; in the data active = inhibition above about 30%
# Mtb FBA inh: inhibitors of M. tuberculosis fructose-bisphosphate aldolase; P9WQA3; purified M. tuberculosis FBA, fluorescence read-out; inhibition, % at 1 µM; hit rate 2.3% among 360,000; AID 588726
# Target sequence (P9WQA3 whole entry, looked up): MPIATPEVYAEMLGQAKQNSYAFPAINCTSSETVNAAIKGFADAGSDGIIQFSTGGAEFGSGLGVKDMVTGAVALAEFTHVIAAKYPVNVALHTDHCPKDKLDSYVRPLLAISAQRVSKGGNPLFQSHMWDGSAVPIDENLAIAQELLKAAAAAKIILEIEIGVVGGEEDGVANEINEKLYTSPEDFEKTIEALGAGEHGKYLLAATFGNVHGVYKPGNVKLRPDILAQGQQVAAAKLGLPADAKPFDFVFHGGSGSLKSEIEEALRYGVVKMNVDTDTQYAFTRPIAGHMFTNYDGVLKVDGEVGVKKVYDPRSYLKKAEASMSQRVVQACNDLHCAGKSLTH
# Mtb FBA inh conf: confirmation of M. tuberculosis fructose-bisphosphate aldolase inhibitors | purified M. tuberculosis FBA, fluorescence read-out | shares compounds with Mtb FBA inh | inhibition, % at 1 µM | hit rate 78% among 5,600
# GDH-TPI counter-2: inhibits GDH-TPI coupling enzymes, flagging Mtb FBA hits; shares compounds with Mtb FBA inh; GDH-TPI coupled enzyme counterscreen, fluorescence; inhibition, % at 1 µM; hit rate 81% among 5,600; AID 652141; in the data active = inhibition above about 10%
# Hits are given with their value; 0 = inactive; - = not tested or not shown; + = active, no number. Cut-off read from the data, not from the text of the source, unless noted: active = inhibition above about 27%; inactive = the rest.
SMILES,BH1578 lux ind,CCHFV vOTU inh,GDH-TPI counter-1,Mtb FBA inh,Mtb FBA inh conf,GDH-TPI counter-2
Oc1ccc(C=Nc2cccc3ccccc23)c(O)c1,0,0,0,62,132,122
CC(C)Cc1nc(N2CCN(C(=O)C(C)C)CC2)c(C#N)c2c1CCC2,0,0,0,33,59,41
O=C1c2cccc3cccc(c23)C(=O)N1CC1CCN(S(=O)(=O)c2ccccc2)CC1,0,0,0,54,47,29
CC1CCCC(C)N1/N=C/c1ccc(O)cc1 (stereo not given),0,0,0,0,-,-
COc1ccc(Oc2cccc(Cl)c2CNC(=O)CCCC(=O)O)cc1,0,0,0,0,-,-
c1cc(-c2ccc(N3CCOCC3)cc2)n2cnnc2c1,0,0,0,92,174,151
O=c1c(-c2ccc(Br)cc2)coc2c(CN3CCCCC3)c(O)ccc12,0,0,0,31,0,0
CC1(C)OC(=O)C(=CNn2cnc3ccccc3c2=O)C(=O)O1,0,0,0,0,-,-
CC1(C)CC(=O)C2=C(C1)NC(=O)NC2c1ccccc1 (stereo not given),0,0,0,0,-,-
CCCCCN(C(=O)CCC(=O)OCCOc1ccccc1)c1c(N)n(CCCC)c(=O)[nH]c1=O,0,0,0,0,-,-
c1cc(-c2ccc3c(c2)CCO3)n2cnnc2c1,0,0,0,0,-,-
CCCCn1c(-c2ccc(OC)cc2)nc2c(=O)n(C)c(=O)[nH]c21,0,0,0,58,107,106
COC(=O)c1cc(=O)c2cccc(OC)c2[nH]1,0,0,0,43,+,+
O=c1[nH]c2cc3c(cc2cc1CN(Cc1cccnc1)Cc1nnnn1Cc1ccco1)OCCO3,0,0,0,34,0,0
CCN1CCN(c2oc(-c3ccc([N+](=O)[O-])cc3)nc2C#N)CC1,0,0,0,0,-,-
Cc1c(OCC(=O)N2CCC[C@@H]2C(=O)O)ccc2c3c(c(=O)oc12)CCC3,0,0,0,36,93,88
Cc1ccc(S(=O)(=O)N2CCN(C(=O)c3cc(S(=O)(=O)N(C)C)ccc3N3CCCC3)CC2)c(C)c1,0,0,0,0,-,-
C=CCn1c(-c2ccc(N)cc2)nc2ccccc21,0,0,0,92,0,0
N#Cc1c(N)nc2c(c1-c1ccccc1)CCC2,0,0,0,61,119,91
Cc1c(C)c2ccc(OCC(=O)NCCCN3CCCC3=O)cc2oc1=O,0,0,0,87,56,46
Oc1ccc(CNc2ccccc2F)c2cccnc12,0,0,0,0,-,-
Fc1cccc(-n2c(-c3ccco3)nc3nc4ccccc4nc32)c1,0,0,0,52,73,49
CC1=C(C(=O)N(C(C)C)C(C)C)CC(CC(=O)NCCc2ccccn2)C(=O)N1CCC1=CCCCC1 (stereo not given),-,0,-,0,-,-
O=C(/C=C/Nc1cccc(C(F)(F)F)c1)c1ccco1,0,0,0,0,-,-
Cc1ccc(S(=O)(=O)N/N=C\c2cc3c(cc2Br)OCO3)cc1,0,0,0,42,0,0
SMILES,BH1578 lux ind,CCHFV vOTU inh,GDH-TPI counter-1,Mtb FBA inh,Mtb FBA inh conf,GDH-TPI counter-2
O=C(NNc1cccc(Cl)n1)Nc1cccc(C(F)(F)F)c1,0,0,0,0,-,-
O=C(O)c1ccccc1N/C=C\[N+](=O)[O-],0,0,0,32,71,56
CC1=C(C(=O)OCCOC(C)C)C(c2cccnc2)C2=C(CCCC2=O)N1 (stereo not given),0,0,0,31,+,+
O=C(NC1CCCCC1)N(CCN1CCOCC1)Cc1cc2cc3c(cc2[nH]c1=O)OCCO3,0,0,0,31,98,79
Cc1cc(=O)oc2cc(OCC(=O)NC3(C#N)CCCCC3)ccc12,0,0,0,77,58,58
CC(NC(=O)COc1ccccc1)C(=O)NCc1ccccc1Cl (stereo not given),0,0,0,0,-,-
O=C(NCc1ccc(F)c(F)c1)C1CCCN(c2nc3ccccc3o2)C1 (stereo not given),-,0,-,-,-,-
Cc1ccc(-n2c(-c3ccco3)nc3nc4ccccc4nc32)cc1F,0,0,0,33,77,62
O=c1cc(-c2ccc(F)cc2)oc2ccccc12,0,0,0,0,-,-
O=C(O)c1nn(CC(=O)N2CCN(S(=O)(=O)c3ccc(Cl)cc3)CC2)c(=O)c2ccccc12,0,0,0,0,-,-
Cc1ccsc1/C=C/C(=O)O,0,0,0,0,-,-
Cc1cc(=O)oc2cc(OCC(=O)OCC(=O)Nc3ccccc3C(C)C)ccc12,0,0,0,0,-,-
CCc1cc2c(=O)c(-c3nc4ccccc4n3C)coc2c(CN2CCCCC2)c1O,0,0,0,0,-,-
Cc1c(NC(=O)C(C)C)cccc1-c1nc2ncccc2o1,0,0,0,28.7,0,0
CCn1cc(CCCC(=O)NCc2cccnc2)c2ccccc21,0,0,0,0,-,-
CCc1c(C)c2ccc(OCC(=O)NCC3CCC(C(=O)O)CC3)c(C)c2oc1=O (stereo not given),0,0,0,38,167,134
O=C(/C=C/c1cccs1)Nc1nccs1,0,0,0,0,-,-
N#C/C(=C\c1c(Oc2ccccc2F)nc2ccccn2c1=O)C(=O)NC1CCS(=O)(=O)C1 (stereo not given),0,0,0,27.8,105.5,84.3
CN1CCC(N(C)C(=O)c2cc(S(=O)(=O)N(C)c3ccccc3)ccc2Cl)CC1,0,0,0,0,-,-
COc1ccc(-n2c(N)c(C(=O)NCc3ccco3)c3nc4ccccc4nc32)cc1,0,0,32,98,44,41
CCCc1cc(=O)oc2cc(C)cc(OC(C)C(=O)NCC(O)c3ccccc3)c12 (stereo not given),0,0,0,76,0,0
CCOc1ccc(NC(=O)CN(C)C(=O)c2cc(-c3ccc(OC)cc3)nc3ccccc23)cc1OCC,0,0,0,28,51,39
Fc1ccc2nc(C3CCCCN3Cc3nc(CC4CC4)no3)[nH]c2c1 (stereo not given),0,0,0,0,-,-
CC(C)n1c(=O)c2ccccc2n1Cc1cn(-c2ccc(Cl)cc2)nn1,-,0,-,55.8,35.3,29.9
CC1OC(C(C)(C)C)CC2=C1C(=O)OC(C)(C)O2 (stereo not given),-,0,-,-,-,-
SMILES,BH1578 lux ind,CCHFV vOTU inh,GDH-TPI counter-1,Mtb FBA inh,Mtb FBA inh conf,GDH-TPI counter-2
CCN1C(=O)[C@H]2[C@@H](c3ccc(-c4ccc(F)cc4)c(OC)c3)N3CCCC[C@@]3(C(=O)OC)[C@H]2C1=O,0,0,0,0,-,-
Cc1ccc2cc(C#N)c(NCc3ccccc3)nc2c1,0,0,0,32,53,44
Cc1oc2c(CN3CCCCC3C)c(O)ccc2c(=O)c1-c1ccc(Br)cc1 (stereo not given),0,0,0,108,118,97
O=c1oc2ccc(Cl)cc2cc1-c1ccccc1,0,0,0,0,-,-
CN(Cc1cnccn1)C(=O)CC1C(=O)NCCN1Cc1cccc(Oc2ccccc2)c1 (stereo not given),0,0,0,28,85,77
CCn1cc(C(=O)NCCC(C)C)c(=O)c2cc(F)c(N3CCN(C)CC3)cc21,0,0,0,0,-,-
COc1cc2oc(=O)c(CC(=O)N3C[C@H]4C[C@@H](C3)c3cccc(=O)n3C4)c(C)c2cc1Cl,0,0,0,45,35,28
Cc1oc(C(=O)O)cc1COc1ccc2c3c(c(=O)oc2c1)CCC3,0,0,0,38,55,44

# High-throughput results: PubChem BioAssay, several laboratories
